Entries with a potency or affinity are not part of this list. Active and inactive are the calls of the source.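 How the source made its calls: active means compound whose falling signal curve reaches half its effect at no more than twice the top valid dose; inconclusive means flat curve with 30 to 70% inhibition, or poor fit; inactive means the rest.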
test: TRPM1 promoter luciferase reporter signal decrease, dose response, MITF inhibitor project, cell-based, SK-MEL-5, dry powder, set 8 (AID 624430); settings: SK-MEL-5 TRPM1 promoter luciferase reporter, 24 h; series mostly up to 35 µM; activity change, negative = inhibition: at the top concentration

| SMILES | activity change, negative = inhibition |
| --- | --- |
| O=C1C=C(NC2CCCCC2)C(=O)c2ccccc21 | 40.2% (inactive) |
| CC1=C(N)C(=O)c2ccccc2C1=O | 27.8% (inactive) |
| O=C1C=C(Nc2ccc(F)cc2)C(=O)c2ccccc21 | 12.9% (inactive) |
| O=C1C=C(Nc2ccc3ccccc3c2)C(=O)c2ccccc21 | -25.7% (inactive) |
| Cc1ccc(NC2=CC(=O)c3ccccc3C2=O)cc1C | -73.2% (inactive) |
| O=C1C=C(NCc2ccccc2)C(=O)c2ccccc21 | 3.45% (inactive) |
| COc1ccc(NC2=CC(=O)c3ccccc3C2=O)cc1 | -70.2% (inactive) |
